# TMEM16A act = mouse TMEM16A channel activation, primary screen; Q8BHY3; HEK293 TMEM16A/YFP-H148Q/I152L, iodide quench fluorescence; stronger effect = lower value; B-score at 10 µM; hit rate 0.3% among 340,000;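 active means fluorescence-ratio B-score plate-corrected deviation score at least 3 library SD below zero, with starting fluorescence score within 5 deviations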;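 further: channel opened by trigger with iodide after compound preincubation; score built on the fluorescence ratio of max minus min over baseline; more negative score means more quench and so TMEM16A activation or potentiation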
# Target sequence (Q8BHY3 whole entry, looked up): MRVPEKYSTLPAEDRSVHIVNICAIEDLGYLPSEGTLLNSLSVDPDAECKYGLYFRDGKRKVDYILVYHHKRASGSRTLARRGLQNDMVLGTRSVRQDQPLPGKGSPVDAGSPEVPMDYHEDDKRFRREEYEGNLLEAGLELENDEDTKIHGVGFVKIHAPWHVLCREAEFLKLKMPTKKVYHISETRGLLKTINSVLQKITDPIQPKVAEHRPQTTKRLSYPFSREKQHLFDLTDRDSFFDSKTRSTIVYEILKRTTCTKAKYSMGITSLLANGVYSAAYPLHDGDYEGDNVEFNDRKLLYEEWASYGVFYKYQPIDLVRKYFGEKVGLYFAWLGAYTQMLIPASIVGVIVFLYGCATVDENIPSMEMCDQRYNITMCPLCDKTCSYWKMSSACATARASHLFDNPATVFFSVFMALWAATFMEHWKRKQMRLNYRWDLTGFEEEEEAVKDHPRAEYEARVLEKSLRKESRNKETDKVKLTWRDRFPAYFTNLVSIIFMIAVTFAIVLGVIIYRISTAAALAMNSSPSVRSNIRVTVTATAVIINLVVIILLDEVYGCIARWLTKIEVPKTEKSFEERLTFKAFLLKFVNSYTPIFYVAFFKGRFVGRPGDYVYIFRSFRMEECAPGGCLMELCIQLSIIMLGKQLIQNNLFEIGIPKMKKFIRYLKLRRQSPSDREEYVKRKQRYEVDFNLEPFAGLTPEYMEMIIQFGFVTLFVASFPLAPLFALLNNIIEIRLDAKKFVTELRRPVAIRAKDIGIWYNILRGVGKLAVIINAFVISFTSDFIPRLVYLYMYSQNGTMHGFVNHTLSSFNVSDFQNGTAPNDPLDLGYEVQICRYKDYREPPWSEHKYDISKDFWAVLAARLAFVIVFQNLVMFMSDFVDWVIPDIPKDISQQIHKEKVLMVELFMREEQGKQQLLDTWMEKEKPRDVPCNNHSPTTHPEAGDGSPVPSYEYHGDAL
# GRIN3A LBD mod = NR3A (human) ligand-binding domain modulation. hit rate 2.5% among 340,000. Tm shift relative to glycine control, % at 25 µM. NR3A LBD differential scanning fluorimetry, Tm shift; 0% = protein alone, 100% = glycine-bound protein;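 active means melting temperature shift of at least 10% of the positive control shift, at one fixed dose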
# ANO1 block = mouse TMEM16A channel inhibition, primary screen; HEK293 TMEM16A/YFP iodide influx fluorescence, ionomycin; normalized B-score (activity score, 25-100; higher = stronger inhibition) at 10 µM; hit rate 1.2% among 310,000; AID 588511;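 active means ratio plate-corrected score three or more library SD toward inhibition, starting fluorescence score within five deviations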;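 further: score derived from kinetic fluorescence span divided by baseline fluorescence per well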
# CRFR2-BP ag = CRF-BP/CRF-R2 complex agonism; HEK293 CRF-R2/CRF-BP, calcium dye fluorescence (FLIPR); percent of saturating CRF peptide response; activation, % at 13.2 µM; hit rate 0.46% among 350,000; AID 588473;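 active means activation of at least 50%, plus an integration ratio under a set limit after plate pattern correction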;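 further: plate controls were neutral control wells without compound for no effect and CRF at EC100 for full effect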
# CRFBP-R2 block = blocks CRF-induced signaling of the CRF-BP/CRF-R2 complex | HEK293 CRF-R2/CRF-BP, CRF-induced calcium fluorescence | inhibition, % at 11.8 µM | hit rate 0.59% among 350,000 | AID 588475;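 active means inhibition of the ligand-induced calcium signal above about 50% at the single tested concentration, limit read from the data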
# MPTP block = inhibitors of mitochondrial permeability transition pore; isolated mouse mitochondria, Ca2+ swelling absorbance, 30 min; inhibition, % at 10 µM; hit rate 1.4% among 360,000;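 active means inhibition of 50% or more, scaled per plate between neutral and stimulator controls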;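 further: 0% = DMSO wells given calcium and 100% = 1 mM EGTA wells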
# Active calls of the source: *; i = inactive; x = no result shown. Shown are actives, neighbours in structure and some others; about 5.1% of the full set was active somewhere.
SMILES,TMEM16A act,GRIN3A LBD mod,ANO1 block,CRFR2-BP ag,CRFBP-R2 block,MPTP block
O=C(Nc1nccs1)c1ccc(-c2ccc(F)c(Cl)c2)o1,i,14*,i,-1,7,0
CCc1ccc(/C=C2\SC(=S)N(CCCC(=O)Nc3ccc(C(=O)O)cc3)C2=O)cc1,i,0,100*,-1,1,0
CCCCCCC(C)OC(=O)Nc1cccc2ccccc12 (stereo not drawn),i,10*,i,3,-16,1
Cn1cc(/C=C2\SC(=S)N(N3CCOCC3)C2=O)c2ccccc21,i,3,i,3,-16,-3
O=C(CN1c2cccc3cccc(c23)S1(=O)=O)NC1CCCCC1,i,0,x,-3,70*,-3
CN1CCc2c(sc(/N=C/c3cccs3)c2C(N)=O)C1,i,-1,i,60*,-9,-1
CCCn1nnnc1COc1ccc(C(N)=O)cc1,i,1,i,3,11,-1
CCSC1=N/C(=C\c2cccc(F)c2)C(=O)S1,i,15*,i,0,11,0
CCNC(=O)c1ccc(CSc2nc3ccccc3s2)cc1,i,33*,i,1,2,3
O=C(Cn1c(O)c(/C=C2\C=Nc3ccc(Br)cc32)sc1=O)N1CCCC1,i,-8,i,-1,1,4
CCOC(=O)N1CCC(NC(=O)C2CCCN(Cc3nc(-c4ccc(CC)cc4)oc3C)C2)CC1 (stereo not drawn),i,-3,25*,1,18,-1
O=C(COC(=O)c1ccc2[nH]c3c(c2c1)CCCC3)Nc1ccccc1Cl,i,13*,i,-1,4,0
Cc1cccc2cc(CN(Cc3cccs3)C3(c4nnnn4C4CCCC4)CCCC3)c(=O)[nH]c12,i,11*,i,2,2,0
c1ccc(CCNc2ncnc3scc(C4COc5ccccc5O4)c23)cc1 (stereo not drawn),i,-1,i,0,-38,15
CC(c1ccccc1C(O)(c1ccccc1)c1ccccc1)N(C)C (stereo not drawn),i,-1,i,93*,-63,0
COc1ccc(OC)c(NC(=O)CCN2CCN(CCO)CC2)c1,i,-3,i,0,5,0
CCCCS(=O)(=O)Nc1ccc2cn[nH]c2c1,i,1,i,3,-23,-1
CN(C)CCNC(=S)Nc1ccc(Cl)cc1,i,-1,i,-2,44,0
CN(C(=O)c1ccccc1-c1ncc[nH]1)C1CCCN(Cc2ccccc2F)C1 (stereo not drawn),i,0,i,0,-4,0
Cc1nn(-c2ccccc2)c(Cl)c1/C=N/NS(=O)(=O)c1ccc(Br)cc1,i,17*,i,4,17,41
O=C(COC(=O)CN1C(=O)NC2(CCCCC2)C1=O)Nc1cc(F)ccc1F,i,1,x,5,13,0
O=C(NCc1ccco1)C1CCN(C(=O)c2ccc(Cl)cc2)CC1,i,2,x,-1,1,2
CCOC(=O)c1c(CCl)nc2ccccc2c1-c1ccccc1,i,-1,i,8,-11,3
COc1ccc(CCN2C(=O)C=CC2=O)cc1OC,i,20*,x,0,-13,-1
CC1(CCc2ccccc2)NC(=O)N(CC(=O)Nc2c(F)cccc2F)C1=O (stereo not drawn),i,0,x,-1,-2,-1
SMILES,TMEM16A act,GRIN3A LBD mod,ANO1 block,CRFR2-BP ag,CRFBP-R2 block,MPTP block
O=C(CN1CCc2ccccc2C1)Nc1ccccc1C(=O)NC1CC1,i,-2,x,1,-15,0
O=C(NCCCN1CCOCC1)/C(=C/c1ccc(-c2cccc([N+](=O)[O-])c2)o1)NC(=O)c1ccccc1,x,x,x,1,18,0
CCOc1cc(/C=C2/SC(=S)NC2=O)ccc1OC(=O)c1ccco1,i,-2,i,-3,69*,4
CC(C)=CCc1c(-c2ccc(O)cc2O)oc2cc3c(c(O)c2c1=O)C=CC(C)(C)O3,x,31*,i,0,15,x
O=C(COC(=O)c1ccc(F)cc1F)Nc1cccc(S(=O)(=O)N2CCOCC2)c1,i,4,x,-1,2,0
CCOC(=O)CSc1ncc(-c2ccccc2)nn1,i,37*,i,1,2,-1
O=C(Nc1cccc(C(F)(F)F)c1)C1CCCCC1,i,-6,i,4,-11,-3
O=C(COC(=O)c1ccc[nH]c1=O)NC1CCCCCCC1,-22*,0,i,0,0,0
Cc1ccc2[nH]c3c(c2c1)CCc1cn[nH]c1-3,i,28*,i,0,-11,24
O=C(Cn1c(=O)[nH]c2ccccc2c1=O)Nc1ccc2c(c1)OCO2,i,-1,i,0,3,-1
COc1ccc(Nc2nc(-c3cccc([N+](=O)[O-])c3)nc3ccccc23)c(OC)c1,i,21*,i,-3,-8,1
Cc1ccc(Cl)cc1NC(=O)CCS(=O)(=O)c1cccc2nonc12,i,-3,i,-1,-20,0
Nc1c(C(=O)Nc2ccc(S(=O)(=O)N3CCCC3)cc2)sc2nc3ccc(OC(F)(F)F)cc3cc12,i,22*,i,-1,-43,1
Cc1ccc(NS(=O)(=O)c2ccc(Cl)c(N=Nc3c(O)[nH]c(=O)[nH]c3=O)c2)cc1Cl,i,11*,x,3,-20,0
COC(=O)c1ccc(NC(=O)c2cc3sccc3n2C)cc1,i,2,i,-2,-8,-2
O=C(c1ccc2c(c1)CCC2)N1CCN(Cc2c(F)cccc2Cl)CC1,x,x,x,0,5,0
CC(=O)Nc1ccc(/C=C/c2nc(-c3ccccc3O)n[nH]2)cc1,i,21*,i,1,2,1
Cc1ccc(S(=O)(=O)NCCC(=O)NCC(c2cccs2)N2CCOCC2)cc1 (stereo not drawn),i,-2,i,1,0,0
COc1cc(C(=O)O/N=C(\N)c2cccc([N+](=O)[O-])c2)cc(OC)c1OC,i,14*,i,0,5,4
CCN(CC)S(=O)(=O)c1cc(C(=O)Nc2cccnc2)ccc1Cl,i,-5,i,-4,-6,1
Cc1cc(C)nc(SCc2nnc(SCc3ccc([N+](=O)[O-])cc3)n2Cc2ccco2)n1,i,0,i,-1,79*,2
O=C(O)c1cccc(NC(=S)NC(=O)c2ccc3ccccc3c2)c1,i,2,i,6,-11,1
CCC(CC)c1nn2c(N)c(/C=C3\C(C)=Nc4ccccc43)c(=O)nc2s1,i,13*,i,0,-17,42

# Screening results as filed in PubChem.
